This is part of a sample that, as a whole, favours compounds with a hit. Of some 79,000 tested, about 15% had one in any assay. Activity calls are given as the source filed them. Cut-off read from the data, not from the text of the source: active = growth inhibition above about 70%; inactive = the rest.
Tests used:
[1] = NCI Yeast Anticancer Drug Screen. Data for the rad52 strain (AID 147);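 note: 0% = growth of vehicle-treated control cultures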; details: S. cerevisiae rad52 mutant growth inhibition, active compounds read high
How it was run: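 Genetically altered yeast (DNA damage repair defect) treated with compound; inhibition calculated relative to vehicle.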

[2] = NCI Yeast Anticancer Drug Screen. Data for the wt1 strain (AID 149);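 note: 0% = growth of vehicle-treated wt1 cultures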; details: S. cerevisiae wt1 strain (SPY 50644) growth inhibition, active compounds read high
How it was run: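 Growth inhibition read against vehicle controls after compound exposure of the wt1 yeast strain.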

[3] = NCI Yeast Anticancer Drug Screen. Data for the rad50EPP+ strain (AID 151);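 note: 0% = growth of vehicle-treated control cultures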; details: S. cerevisiae rad50 mutant strain, active compounds read high
How it was run: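 Strain rad50EPP+; compound exposure; % growth inhibition vs vehicle.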

[4] = NCI Yeast Anticancer Drug Screen. Data for the mgt1 strain (AID 153); details: S. cerevisiae mgt1 mutant growth inhibition, active compounds read high
How it was run: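 Read-out: yeast growth inhibition vs vehicle control. Strain mgt1, drawn from a panel altered in DNA damage repair or cell cycle control.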

[5] = NCI Yeast Anticancer Drug Screen. Data for the rad50 strain (AID 155);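 note: 0% = growth of vehicle-only cultures of the same strain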; details: S. cerevisiae rad50 strain growth inhibition, active compounds read high
How it was run: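 Readout: growth inhibition relative to vehicle-treated cultures. Compound exposure was carried out in a genetically defined yeast strain deficient in DNA damage repair.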

[6] = NCI Yeast Anticancer Drug Screen. Data for the mec2-1 strain (AID 157); details: S. cerevisiae mec2-1 strain, active compounds read high
How it was run: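 Cells of the genetically defined mec2-1 yeast strain are incubated with test compound. Inhibition of growth is calculated against vehicle-treated controls.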

[7] = NCI Yeast Anticancer Drug Screen. Data for the rad14 strain (AID 159);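 note: 0% = growth of vehicle-treated control cultures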; details: S. cerevisiae rad14 strain growth inhibition, active compounds read high
How it was run: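 Growth inhibition vs vehicle controls; genetically altered yeast strain (DNA damage repair defect) treated with test compounds.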

[8] = NCI Yeast Anticancer Drug Screen. Data for the sgs1 mgt1 strain (AID 161);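 note: 0% = growth of cultures given vehicle only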; details: S. cerevisiae sgs1 mgt1 strain, active compounds read high
How it was run: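 Mutant yeast exposed to compound; growth scored against vehicle-only wells.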

[9] = NCI Yeast Anticancer Drug Screen. Data for the CLN2oe strain (AID 163);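 note: 0% = growth of vehicle-only control cultures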; details: S. cerevisiae CLN2oe strain, active compounds read high
How it was run: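 Strain altered in cell-cycle control, incubated with compound; growth compared to solvent-treated controls.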

[10] = NCI Yeast Anticancer Drug Screen. Data for the cln2 rad14 strain (AID 165);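 note: 0% = growth equal to vehicle treated cultures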; details: S. cerevisiae cln2 rad14 strain, active compounds read high
How it was run: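 The screen exposed genetically defined yeast (cln2 rad14) to test compounds and scored growth inhibition relative to vehicle-treated controls.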

[11] = NCI Yeast Anticancer Drug Screen. Data for the bub3 strain (AID 167); details: S. cerevisiae bub3 mutant strain, active compounds read high
How it was run: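 Readout: yeast growth inhibition, expressed relative to vehicle-only wells. The test organism is a mutant strain from a panel with lesions in DNA repair or checkpoint genes.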

[12] = NCI Yeast Anticancer Drug Screen. Data for the wt2 strain (AID 169);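 note: 0% = growth of vehicle-treated yeast cultures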; details: S. cerevisiae wt2 strain growth inhibition, active compounds read high
How it was run: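 Steps: yeast strain treated with compound; growth recorded; inhibition calculated relative to cultures given vehicle alone.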

[13] = NCI Yeast Anticancer Drug Screen. Data for the mlh1 strain (AID 171);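 note: 0% = growth of vehicle-treated control cultures of the same strain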; details: S. cerevisiae mlh1 strain growth inhibition, active compounds read high
How it was run: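 Yeast screen: mutant strain plus compound, growth scored against vehicle control wells.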

[14] = NCI Yeast Anticancer Drug Screen. Data for the sgs1 strain (AID 173);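 note: 0% = growth of vehicle-only control cultures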; details: S. cerevisiae sgs1 mutant, active compounds read high
How it was run: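 Inhibition of yeast growth served as the measure. The mutant strain was treated with each compound, and growth was normalised to cultures receiving vehicle alone.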

[15] = NCI Yeast Anticancer Drug Screen. Data for the mlh1 rad18 strain (AID 175); details: S. cerevisiae mlh1 rad18 strain growth inhibition, active compounds read high
How it was run: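 Compound-treated yeast growth, normalised to vehicle controls. Strain bears defined DNA repair mutations.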

[16] = NCI Yeast Anticancer Drug Screen. Data for the rad18 strain (AID 177); details: S. cerevisiae rad18 mutant growth inhibition, active compounds read high
How it was run: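 Inhibition values reflect reduced yeast growth compared with vehicle-treated controls, using a strain engineered with a DNA damage repair defect.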

[17] = at 5.0 µM (retest, dose inferred, filed as 0.5)
[18] = at 50.0 µM (retest, dose inferred, filed as 5.0)

Measured: growth inhibition

O=C1C2CC(Cl)C(SSC3CC4C(=O)N(SC(Cl)(Cl)C(Cl)Cl)C(=O)C4CC3Cl)CC2C(=O)N1SC(Cl)(Cl)C(Cl)Cl (stereo not drawn)
active: [1]; at 1.2 µM 71% | [1]; at 3.7 µM 91% | [1]; at 11.0 µM 96% | [1]; at 33.0 µM 95% | [1]; at 100.0 µM 89% | [2]; at 3.7 µM 83% | [2]; at 11.0 µM 97% | [2]; at 33.0 µM 96% | [2]; at 100.0 µM 93% | [3]; at 1.2 µM 75% | [3]; at 3.7 µM 97% | [3]; at 11.0 µM 98% | [3]; at 33.0 µM 97% | [3]; at 100.0 µM 93% | [4]; at 3.7 µM 98% | [4]; at 11.0 µM 99% | [4]; at 33.0 µM 97% | [4]; at 100.0 µM 92% | [5]; at 3.7 µM 92% | [5]; [17] 98% | [5]; at 11.0 µM 97% | [5]; at 33.0 µM 96% | [5]; [18] 95% | [5]; at 50.0 µM 90.3% | [5]; at 100.0 µM 90% | [6]; at 3.7 µM 91% | [6]; [17] 100% | [6]; at 11.0 µM 99% | [6]; at 33.0 µM 98% | [6]; [18] 98% | [6]; at 50.0 µM 90.4% | [6]; at 100.0 µM 94% | [7]; at 1.2 µM 83% | [7]; at 3.7 µM 96% | [7]; at 11.0 µM 97% | [7]; at 33.0 µM 96% | [7]; at 100.0 µM 90% | [8]; [18] 95% | [8]; at 50.0 µM 89.5% | [9]; at 3.7 µM 96% | [9]; at 11.0 µM 98% | [9]; at 33.0 µM 97% | [9]; at 100.0 µM 90% | [10]; at 50.0 µM 84.9% | [11]; at 1.2 µM 80% | [11]; at 3.7 µM 99% | [11]; at 11.0 µM 99% | [11]; at 33.0 µM 96% | [11]; [18] 98% | [11]; at 50.0 µM 92.8% | [11]; at 100.0 µM 90% | [12]; at 3.7 µM 95% | [12]; at 11.0 µM 98% | [12]; at 33.0 µM 97% | [12]; at 100.0 µM 90% | [13]; at 3.7 µM 97% | [13]; at 11.0 µM 98% | [13]; at 33.0 µM 97% | [13]; at 100.0 µM 93% | [14]; at 1.2 µM 80% | [14]; at 3.7 µM 98% | [14]; at 11.0 µM 97% | [14]; at 33.0 µM 96% | [14]; at 100.0 µM 87% | [15]; [17] 99% | [15]; [18] 96% | [15]; at 50.0 µM 90.8% | [16]; at 1.2 µM 96% | [16]; at 3.7 µM 97% | [16]; at 11.0 µM 97% | [16]; at 33.0 µM 97% | [16]; at 100.0 µM 89%
inactive: [2]; at 1.2 µM 14% | [4]; at 1.2 µM 68% | [5]; at 1.2 µM 49% | [6]; at 1.2 µM 37% | [8]; [17] -9% | [9]; at 1.2 µM 40% | [10]; [17] -20% | [10]; [18] -57% | [11]; [17] -6% | [12]; at 1.2 µM 17% | [13]; at 1.2 µM 64%

From PubChem BioAssay (NCI)
